Measured values reported in the supplement of paper PMC10849652.
The full data set covers some 7,900 targets. This sample favours those with a hit. About 0.6% of all pairs of compound and target were hits. Unmarked numbers belong to inactive results.

Experiments:
Experiment in all cases: log2 fold change, soluble protein after heating vs DMSO (PISA); higher = thermal stabilisation; K562 cells, 10 uM, 30 min; active = over 0.2 and 3.5 SD of the protein, either way, in both replicates (recomputed)
IRAK-1-4 Inhibitor I = compound: C1COCCN1CCN2C3=CC=CC=C3N=C2NC(=O)C4=CC(=CC=C4)[N+](=O)[O-] [IRAK-1-4 Inhibitor I]
Method in brief: (§1)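 K562 cells at 2×10^6 cells/mL were treated for 30 min with 10 μM compound, and aliquots were heated for 3 min over 48°C-58°C before pooling. Extraction used PBS with 0.5% NP-40 at 4°C, and soluble protein was the supernatant after 21,000xg for 90 min, measured by TMTpro 16plex LC-MS/MS with channel sums equalised. Thermal stability values, relative to control samples and from duplicates, are log2 fold changes.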

ibrutinib = compound: C=CC(=O)N1CCC[C@@H](n2nc(-c3ccc(Oc4ccccc4)cc3)c3c(N)ncnc32)C1 [ibrutinib]
Method in brief: as §1

[1] = compound: CC(=O)c1cnc2ccc(-c3cc(Cl)c(O)c(Cl)c3)nc2c1N[C@H]1CC[C@H](CN(C)C)CC1
Method in brief: as §1

[2] = compound: CC(C)C1=C2N=C(C=C(N2N=C1)NCC3=CC=CC=C3)NCCCCCCN
Method in brief: as §1

pinometostat = compound: CC(C)N(C[C@H]1O[C@@H](n2cnc3c(N)ncnc32)[C@H](O)[C@@H]1O)[C@H]1C[C@@H](CCc2nc3cc(C(C)(C)C)ccc3[nH]2)C1 [pinometostat]
Method in brief: as §1

[3] = compound: CC1=C(C(CC(=O)N1)C2=CC=C(C=C2)C(F)(F)F)C(=O)NC3=C(C=C4C(=C3)C=NN4)F
Method in brief: as §1

[4] = compound: CC1=C(C2=C(C=C1)C(=O)C3=CC=CC=C3N2CCCN)C
Method in brief: as §1

[5] = compound: CC1=C(C=C(C=C1)NC(=O)C2=CC(=CC=C2)C(C)(C)C#N)NC3=CC4=C(C=C3)N=CN(C4=O)C
Method in brief: as §1

[6] = compound: CC1=NC(=CC=C1)C2=C(N=C(N2)C(C)(C)C)C3=CC4=NC=CN=C4C=C3
Method in brief: as §1

vemurafenib = compound: CCCS(=O)(=O)Nc1ccc(F)c(C(=O)c2c[nH]c3ncc(-c4ccc(Cl)cc4)cc23)c1F [vemurafenib]
Method in brief: as §1

[7] = compound: CCCc1cc(C)[nH]c(=O)c1CNC(=O)c1cc(-c2ccnc(N3CCN(C)CC3)c2)cc2c1cnn2C(C)C
Method in brief: as §1

givinostat = compound: CCN(CC)Cc1ccc2cc(COC(=O)Nc3ccc(C(=O)NO)cc3)ccc2c1 [givinostat]
Method in brief: as §1

barasertib = compound: CCN(CCCOc1ccc2c(Nc3cc(CC(=O)Nc4cccc(F)c4)[nH]n3)ncnc2c1)CCOP(=O)(O)O [barasertib]
Method in brief: as §1

ralimetinib = compound: CC(C)(C)Cn1c(N)nc2ccc(-c3[nH]c(C(C)(C)C)nc3-c3ccc(F)cc3)nc21 [ralimetinib]
Method in brief: as §1

[8] = compound: CC(C)(O)CC(=O)NCCn1ccc2ncnc(Nc3ccc(Oc4cccc(C(F)(F)F)c4)c(Cl)c3)c21
Method in brief: as §1

[9] = compound: CC(C)C[C@@H](C=O)NC(=O)[C@H](CC(C)C)NC(=O)[C@H](CC(C)C)NC(=O)OCc1ccccc1
Method in brief: as §1

[10] = compound: CC1=C(C=C(C=C1)NC(=O)C2=CC(=CC=C2)N(C)C)NC(=O)C3=CC=C(C=C3)O
Method in brief: as §1

[11] = compound: CC1=CC=C(C=C1)SC2=C3C=C(SC3=CN=C2)C(=O)N
Method in brief: as §1

Nexturastat A = compound: CCCCN(Cc1ccc(C(=O)NO)cc1)C(=O)Nc1ccccc1 [Nexturastat A]
Method in brief: as §1

[12] = compound: CCCS(=O)(=O)Nc1ccc(F)c(C(=O)c2c[nH]c3ncc(Cl)cc23)c1F
Method in brief: as §1

Chain of UniProt Q96DX7 (Q96DX7 whole entry, looked up): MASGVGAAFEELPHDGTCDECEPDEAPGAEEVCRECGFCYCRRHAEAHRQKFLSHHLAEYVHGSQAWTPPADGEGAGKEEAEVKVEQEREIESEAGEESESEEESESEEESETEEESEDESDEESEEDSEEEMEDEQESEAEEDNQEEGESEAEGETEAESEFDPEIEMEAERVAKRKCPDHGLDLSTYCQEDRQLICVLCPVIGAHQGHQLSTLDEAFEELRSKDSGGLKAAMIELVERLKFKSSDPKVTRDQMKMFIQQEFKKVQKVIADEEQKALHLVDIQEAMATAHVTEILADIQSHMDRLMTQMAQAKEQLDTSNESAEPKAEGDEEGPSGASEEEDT
Chain of UniProt Q6NUQ4 (Q6NUQ4 whole entry, looked up): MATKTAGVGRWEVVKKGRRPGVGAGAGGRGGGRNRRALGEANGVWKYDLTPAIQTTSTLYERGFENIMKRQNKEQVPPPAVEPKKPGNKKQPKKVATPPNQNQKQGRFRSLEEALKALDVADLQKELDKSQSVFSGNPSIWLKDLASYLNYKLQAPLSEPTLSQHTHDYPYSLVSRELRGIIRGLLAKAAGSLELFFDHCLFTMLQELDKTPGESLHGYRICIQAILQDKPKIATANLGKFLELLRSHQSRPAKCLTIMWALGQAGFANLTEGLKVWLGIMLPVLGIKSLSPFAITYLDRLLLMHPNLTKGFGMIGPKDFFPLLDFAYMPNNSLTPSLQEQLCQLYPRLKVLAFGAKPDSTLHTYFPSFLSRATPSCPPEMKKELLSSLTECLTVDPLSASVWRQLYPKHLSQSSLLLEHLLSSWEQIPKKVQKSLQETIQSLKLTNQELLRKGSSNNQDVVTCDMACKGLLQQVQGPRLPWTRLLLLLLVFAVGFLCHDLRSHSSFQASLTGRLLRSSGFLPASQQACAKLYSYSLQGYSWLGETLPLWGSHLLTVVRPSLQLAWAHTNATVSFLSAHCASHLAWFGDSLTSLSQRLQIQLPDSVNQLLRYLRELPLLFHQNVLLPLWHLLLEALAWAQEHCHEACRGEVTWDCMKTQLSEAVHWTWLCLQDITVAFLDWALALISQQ
Chain of UniProt Q9H4I3 (Q9H4I3 whole entry, looked up): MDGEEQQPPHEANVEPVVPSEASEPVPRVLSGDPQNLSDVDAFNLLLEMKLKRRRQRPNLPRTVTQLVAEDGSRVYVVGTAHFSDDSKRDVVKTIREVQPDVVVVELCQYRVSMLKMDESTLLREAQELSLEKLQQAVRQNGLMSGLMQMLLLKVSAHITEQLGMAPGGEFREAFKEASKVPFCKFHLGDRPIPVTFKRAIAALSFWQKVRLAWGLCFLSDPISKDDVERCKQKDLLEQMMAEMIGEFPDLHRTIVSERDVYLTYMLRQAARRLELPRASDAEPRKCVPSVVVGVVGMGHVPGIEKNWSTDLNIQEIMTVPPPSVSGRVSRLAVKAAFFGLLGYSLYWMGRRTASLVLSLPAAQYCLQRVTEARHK
Chain of UniProt Q9BQB6 (Q9BQB6 whole entry, looked up): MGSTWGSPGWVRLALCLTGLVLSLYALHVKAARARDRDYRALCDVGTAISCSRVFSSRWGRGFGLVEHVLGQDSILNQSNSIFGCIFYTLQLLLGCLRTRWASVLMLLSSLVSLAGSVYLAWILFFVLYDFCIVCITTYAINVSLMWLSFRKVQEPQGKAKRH
Chain of UniProt Q8IWA0 (Q8IWA0 whole entry, looked up): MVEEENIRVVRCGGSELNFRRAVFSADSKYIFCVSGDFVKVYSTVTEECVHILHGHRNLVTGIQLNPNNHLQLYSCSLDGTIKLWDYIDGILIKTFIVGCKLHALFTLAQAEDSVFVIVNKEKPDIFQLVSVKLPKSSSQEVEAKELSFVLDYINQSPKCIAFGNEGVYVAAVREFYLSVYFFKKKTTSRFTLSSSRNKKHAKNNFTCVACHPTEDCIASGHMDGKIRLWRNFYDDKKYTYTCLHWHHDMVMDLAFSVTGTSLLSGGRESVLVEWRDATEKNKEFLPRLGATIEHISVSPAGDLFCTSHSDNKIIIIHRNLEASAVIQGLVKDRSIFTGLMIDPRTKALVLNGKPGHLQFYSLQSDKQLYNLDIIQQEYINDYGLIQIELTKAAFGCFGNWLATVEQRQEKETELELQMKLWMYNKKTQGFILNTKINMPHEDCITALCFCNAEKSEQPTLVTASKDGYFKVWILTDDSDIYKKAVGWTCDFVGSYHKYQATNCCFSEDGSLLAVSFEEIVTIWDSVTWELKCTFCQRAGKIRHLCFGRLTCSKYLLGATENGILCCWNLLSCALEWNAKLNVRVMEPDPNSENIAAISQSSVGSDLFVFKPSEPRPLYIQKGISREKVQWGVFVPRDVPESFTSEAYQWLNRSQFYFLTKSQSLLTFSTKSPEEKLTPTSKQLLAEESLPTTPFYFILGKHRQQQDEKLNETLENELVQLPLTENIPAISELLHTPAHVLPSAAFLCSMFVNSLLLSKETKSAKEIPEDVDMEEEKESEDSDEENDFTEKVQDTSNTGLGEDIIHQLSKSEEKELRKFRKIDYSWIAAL
Chain of UniProt Q9NYU2 (Q9NYU2 whole entry, looked up): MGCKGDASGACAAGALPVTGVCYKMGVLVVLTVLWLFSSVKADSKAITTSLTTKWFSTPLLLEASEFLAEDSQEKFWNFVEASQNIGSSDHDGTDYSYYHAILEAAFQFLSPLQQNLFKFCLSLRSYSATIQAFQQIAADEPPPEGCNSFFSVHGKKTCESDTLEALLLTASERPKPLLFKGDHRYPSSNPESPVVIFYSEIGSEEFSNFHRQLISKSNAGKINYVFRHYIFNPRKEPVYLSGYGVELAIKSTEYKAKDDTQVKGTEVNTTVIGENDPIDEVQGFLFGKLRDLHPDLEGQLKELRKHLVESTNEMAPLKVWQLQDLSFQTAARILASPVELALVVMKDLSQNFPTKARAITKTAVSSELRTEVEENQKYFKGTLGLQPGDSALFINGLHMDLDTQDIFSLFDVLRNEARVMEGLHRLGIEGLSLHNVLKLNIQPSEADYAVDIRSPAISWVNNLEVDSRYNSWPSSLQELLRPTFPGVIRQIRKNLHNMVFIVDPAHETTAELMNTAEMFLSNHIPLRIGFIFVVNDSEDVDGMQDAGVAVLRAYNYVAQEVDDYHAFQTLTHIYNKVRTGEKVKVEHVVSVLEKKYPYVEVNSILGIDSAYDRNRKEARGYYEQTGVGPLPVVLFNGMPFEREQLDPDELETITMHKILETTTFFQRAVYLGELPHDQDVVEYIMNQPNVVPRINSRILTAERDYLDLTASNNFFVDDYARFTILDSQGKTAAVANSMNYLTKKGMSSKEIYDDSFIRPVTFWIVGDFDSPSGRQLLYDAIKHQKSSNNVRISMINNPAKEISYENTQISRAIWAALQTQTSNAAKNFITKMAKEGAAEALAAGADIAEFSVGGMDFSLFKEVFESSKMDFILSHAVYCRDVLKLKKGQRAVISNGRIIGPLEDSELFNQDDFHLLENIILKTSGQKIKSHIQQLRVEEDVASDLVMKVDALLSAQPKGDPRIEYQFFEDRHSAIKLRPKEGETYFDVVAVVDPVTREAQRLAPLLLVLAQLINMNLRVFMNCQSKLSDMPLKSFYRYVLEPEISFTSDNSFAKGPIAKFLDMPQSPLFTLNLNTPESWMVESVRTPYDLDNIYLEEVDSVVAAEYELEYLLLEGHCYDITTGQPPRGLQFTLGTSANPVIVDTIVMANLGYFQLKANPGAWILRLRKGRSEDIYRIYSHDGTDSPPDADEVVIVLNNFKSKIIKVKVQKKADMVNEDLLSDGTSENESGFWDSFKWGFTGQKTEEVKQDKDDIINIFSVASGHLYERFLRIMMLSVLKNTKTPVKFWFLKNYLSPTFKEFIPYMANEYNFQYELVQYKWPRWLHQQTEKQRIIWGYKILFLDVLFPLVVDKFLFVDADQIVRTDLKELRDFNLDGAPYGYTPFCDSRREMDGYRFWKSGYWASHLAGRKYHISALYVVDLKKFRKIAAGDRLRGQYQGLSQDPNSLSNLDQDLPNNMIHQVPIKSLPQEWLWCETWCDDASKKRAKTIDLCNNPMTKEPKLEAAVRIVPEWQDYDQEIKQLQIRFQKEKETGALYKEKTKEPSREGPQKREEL
Chain of UniProt O43592 (O43592 whole entry, looked up): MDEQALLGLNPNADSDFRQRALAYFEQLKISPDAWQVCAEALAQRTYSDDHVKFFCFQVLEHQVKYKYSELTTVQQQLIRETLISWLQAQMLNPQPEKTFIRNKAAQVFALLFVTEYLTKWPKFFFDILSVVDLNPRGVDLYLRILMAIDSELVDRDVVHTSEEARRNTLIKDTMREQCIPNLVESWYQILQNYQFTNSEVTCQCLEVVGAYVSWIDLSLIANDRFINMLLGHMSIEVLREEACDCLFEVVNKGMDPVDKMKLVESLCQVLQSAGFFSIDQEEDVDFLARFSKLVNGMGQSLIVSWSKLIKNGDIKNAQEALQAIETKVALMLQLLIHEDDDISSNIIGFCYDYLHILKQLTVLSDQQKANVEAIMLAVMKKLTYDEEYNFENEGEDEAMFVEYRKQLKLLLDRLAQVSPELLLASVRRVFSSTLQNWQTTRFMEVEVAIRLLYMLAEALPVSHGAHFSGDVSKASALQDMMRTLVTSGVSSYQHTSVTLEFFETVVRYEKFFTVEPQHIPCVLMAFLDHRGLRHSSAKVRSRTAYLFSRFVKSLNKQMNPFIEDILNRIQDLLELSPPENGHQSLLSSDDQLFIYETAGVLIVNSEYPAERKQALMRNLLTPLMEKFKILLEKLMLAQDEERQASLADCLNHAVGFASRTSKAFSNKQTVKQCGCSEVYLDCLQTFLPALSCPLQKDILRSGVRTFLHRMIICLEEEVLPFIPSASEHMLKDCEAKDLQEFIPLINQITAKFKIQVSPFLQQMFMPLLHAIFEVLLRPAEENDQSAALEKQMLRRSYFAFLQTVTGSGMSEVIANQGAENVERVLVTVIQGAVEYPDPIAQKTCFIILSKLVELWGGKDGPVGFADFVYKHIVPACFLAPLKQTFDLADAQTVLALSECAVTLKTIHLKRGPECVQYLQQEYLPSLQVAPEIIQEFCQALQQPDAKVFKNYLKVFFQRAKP

Row | Target | log2 fold change (IRAK-1-4 Inhibitor I) | log2 fold change (ibrutinib) | log2 fold change [1] | log2 fold change [2] | log2 fold change (pinometostat) | log2 fold change [3] | log2 fold change [4] | log2 fold change [5] | log2 fold change [6] | log2 fold change (vemurafenib) | log2 fold change [7] | log2 fold change (givinostat) | log2 fold change (barasertib) | log2 fold change (ralimetinib) | log2 fold change [8] | log2 fold change [9] | log2 fold change [10] | log2 fold change [11] | log2 fold change (Nexturastat A) | log2 fold change [12]
1 | WARS1 (UniProt G3V277) | -0.005 | -0.064 | -0.184 | -0.009 | 0.114 | 0.091 | 0.087 | 0.02 | -0.043 | -0.587 (active) | -0.338 | 0.141 | 0.073 |  |  |  |  |  |  | 
2 | UBE3B (UniProt Q7Z3V4) | -0.182 | -0.019 | -0.068 |  | 0.239 | -0.102 | -0.188 | 0.142 | 0.007 |  |  |  | -0.057 | -0.296 | -0.154 | 0.001 | 0.086 | -0.03 | 0.014 | -0.099
3 | TMEM184C (UniProt Q9NVA4) | 0.105 | -0.037 | 0.042 |  | -0.021 | 0.081 | -0.005 | -0.07 | 0.028 | 0.024 | -0.028 |  | 0.055 | -0.033 | 0.088 | 0.042 | 0.028 |  | -0.02 | 
4 | VPS39 (UniProt Q96JC1) | -0.055 | -0.015 | -0.036 | -0.265 | 0.032 | -0.027 | 0.008 | 0.049 | 0.031 | 0.041 | -0.029 | 0.019 | 0.053 | -0.018 | -0.039 | 0.031 | -0.015 | 0.011 | 0.014 | 0.059
5 | TRABD (UniProt Q9H4I3) | -0.046 | 0.007 | -0.032 | 0.416 (active) | 0.018 | -0.005 | -0.005 | 0.014 | -0.133 | 0.125 | 0.147 | -0.041 | 0.031 | 0.073 | 0.277 | 0.045 | -0.017 | -0.005 | -0.03 | -0.06
6 | TMEM179B (UniProt Q7Z7N9) | 0.04 | -0.05 | -0.061 | -0.011 | -0.024 | 0.017 | 0.019 | -0.233 | 0.027 |  | -0.021 | -0.118 | 0.045 | -0.008 | -0.24 | -0.021 | -0.003 | 0.011 | 0.378 | 0.053
7 | UTP3 (UniProt Q9NQZ2) | -0.053 | 0.072 | 0.031 | -0.062 | 0.159 |  | -0.571 | -0.016 | -0.048 | 0.004 | 0.101 | 0.075 | -0.08 | 0.021 | 0.062 | 0.253 | 0.008 | -0.094 | 0.308 | 0.022
8 | TTC33 (UniProt Q6PID6) | 0.059 | 0.058 | -0.121 | -0.075 | 0.111 |  |  | -0.046 | -0.189 | -0.07 | -0.471 | -0.062 | 0.079 | 0.009 | -0.023 | 0.139 | -0.025 | -0.059 | 0.026 | -0.002
9 | XPOT (UniProt O43592) | -0.035 | -0.061 | 0.064 | -0.345 (active) | 0.03 | 0.001 | 0.033 | 0.018 | 0.029 | 0.039 | 0.014 | 0.007 | 0.08 | -0.079 | -0.146 | 0.053 | -0.031 | 0.023 | -0.012 | 0.128
10 | TRIM44 (UniProt Q96DX7) | 0.031 | 0.018 | 0.067 | -0.06 | -0.01 | -0.007 | -0.327 (active) | 0.059 | 0.015 | -0.005 | 0 | -0.026 | -0.035 | -0.094 |  | 0.061 | -0.055 | 0.06 |  | 0.042
11 | VKORC1 (UniProt Q9BQB6) | -0.056 | 0.024 | -0.033 | -0.306 | 0.092 | 0.007 | 0.049 | 0.064 | -0.325 (active) | -0.023 | -0.017 | -0.006 | 0.048 | -0.052 |  | -0.029 | -0.04 | 0.001 |  | 0.117
12 | WDR75 (UniProt Q8IWA0) | -0.081 | -0.026 | -0.196 |  | 0.197 | 0.058 | 0.402 |  | -0.053 | -0.126 | 0.107 |  | 0.025 | 0.189 | 0.012 | 0.178 | 0.007 | 0.043 | 0.395 | -0.069
13 | TMEM263 (UniProt Q8WUH6) | 0.083 | 0 | 0.026 | -1.03 (active) | 0.001 | 0.092 | 0.037 | -0.009 | 0.059 | -0.051 | -0.138 | -0.015 | 0.054 | -0.092 | -0.303 | 0.029 | -0.015 | 0.117 | -0.02 | 0.128
14 | TMEM106B (UniProt Q9NUM4) | 0.056 | 0.029 | 0.043 | -0.092 | 0.085 | 0.026 | -0.027 | -0.029 | 0.019 | -0.163 | -0.023 | 0.052 | -0.039 |  | 0.043 |  |  | 0.161 | -0.11 | -0.081
15 | UGGT1 (UniProt Q9NYU2) | -0.011 | -0.027 | 0.001 | -0.007 | 0.028 | -0.003 | 0.023 | -0.001 | -0.018 | 0 | 0.024 | 0.02 | 0 | 0.001 | -0.028 | -0.038 | 0.004 | 0.001 | 0.014 | 0.003
16 | TNPO3 (UniProt Q9Y5L0) | -0.006 | -0.02 | -0.014 | -0.154 | 0.006 | 0.036 | -0.02 | 0.028 | 0.003 | 0.069 | 0.003 | 0.029 | 0.019 | 0.024 | -0.156 | -0.08 | 0.004 | 0.057 | -0.036 | 0.08
17 | TMEM214 (UniProt Q6NUQ4) | -0.076 | -0.063 | 0.028 | 0.066 | 0.073 | 0.014 | 0.074 | -0.038 | 0.007 | 0.046 | 0 | 0.021 | -0.03 | -0.03 | 0.019 | 0.044 | -0.054 | 0.023 | 0.062 | 0.065
18 | U2AF1L5 (UniProt P0DN76) | 0.042 | -0.032 | -0.389 | -0.19 | 0.014 | -0.209 | -0.067 |  | -0.036 | 0.019 | 0.06 | 0.563 | -0.127 |  |  |  |  |  |  | 
